Measurements: the supplement of paper PMC9433436
± gives the standard deviation of the averaged measurements. Whole data set: some 4,100 sequences, median “relative kcat/Km (krel) vs genomic leader AAAGAU” near 1.7, cut for the highest 2% near 6.5. Shown is part of a subset that was picked to be rich in the highest values.

Biological target: T1, E. coli RNase P holoenzyme (M1 P RNA + rnpA protein) (UniProt P0A7Y8)
T1 sequence: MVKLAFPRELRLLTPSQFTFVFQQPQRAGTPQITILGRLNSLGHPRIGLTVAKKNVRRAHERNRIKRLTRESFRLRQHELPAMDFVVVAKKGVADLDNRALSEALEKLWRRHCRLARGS
Experiment: relative kcat/Km (krel) vs genomic leader AAAGAU (relative (reference leader = 1)); higher = faster RNase P cleavage
Experimental: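 HTS-Kin: a pool of ptRNA-Met (21C construct) with all 4096 combinations of 5' leader nucleotides N(-6) to N(-1) was processed in vitro by E. coli RNase P (P RNA + rnpA/C5 protein) under multiple-turnover conditions at 37 C, pH 8, 17.5 mM MgCl2. Residual substrate was Illumina-sequenced at several fractions reacted, and relative kcat/Km (krel) was computed by internal competition kinetics, calibrated to the genomic leader (AAAGAU = 1). The listed hexamer is the varied N(-6)..N(-1) leader (DNA letters), and it sits between a fixed 5' stem-loop flank (GCAUGCACGAAAGUGCGUGCUAUGAA) and the mature tRNA-Met starting GGCUACGUAGCUCAGUUGG. Two technical replicates are averaged.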

[1] = fraction of substrate reacted: ~9-10% (9.79% repeat 1, 9.1% repeat 2)
[2] = fraction of substrate reacted: ~13-16% (15.68% repeat 1, 13.17% repeat 2)
[3] = fraction of substrate reacted: ~26-29% (28.66% repeat 1, 26.4% repeat 2)

Sequence | relative kcat/Km [1] | relative kcat/Km [2] | relative kcat/Km [3]
TATTAG | 2.38 ± 2.3 | 2.95 ± 0.03 | 4.43 ± 1.4
CAACCC | 1.41 ± 0.43 | 1.26 ± 0.56 | 1.22 ± 0.096
GTCGTC | 3.09 ± 1.7 | 2.79 ± 0.12 | 4.02 ± 1.6
AGTGAA | 2.54 ± 0.25 | 2.23 ± 0.96 | 3.35 ± 1.5
TACACG | 2.67 ± 2.1 | 2.37 ± 0.74 | 3.55 ± 0.64
TAGTAA | 3.7 ± 0.66 | 4.78 ± 0.65 | 6.72 ± 3
GTTTTA | 2.83 ± 1.7 | 2.56 ± 0.17 | 3.52 ± 1
CCCACT | 1.87 ± 1.1 | 1.27 ± 0.14 | 2.79 ± 0.067
CGATGC | 2.88 ± 0.51 | 2.7 ± 1.8 | 4.03 ± 1.4
ATCACA | 2.67 ± 1 | 3.8 ± 0.55 | 5.18 ± 1.5
TCGGAA | 1.2 ± 1.2 | 1.23 ± 0.93 | 1.33 ± 0.09
TCCTTT | 3.7 ± 1.8 | 4.6 ± 0.8 | 6.89 ± 2.9
CGCTGG | 0.49 ± 0.25 | – | –
CAAAGC | 1.07 ± 0.26 | 1.12 ± 1.1 | 1.94 ± 1.2
ATATAA | 2.75 ± 1.4 | 3.31 ± 0.47 | 4.9 ± 1.7
GGCGTC | 2.13 ± 1.2 | 1.48 ± 0.093 | 1.36 ± 0.024
CATTAC | 4.77 ± 1.5 | 5.16 ± 0.98 | 7.24 ± 2.8
GTGAAC | 1.89 ± 0.25 | 2.27 ± 0.31 | 2.83 ± 0.88
GACAGG | – | – | 1.2 ± 0.042
TTCTCT | 4.43 ± 1.1 | 6.17 ± 1.4 | 8.57 ± 3.4
TTCGCG | – | 2.32 ± 0.79 | 3.87 ± 0.24
CTCTTG | 2.31 ± 1.9 | 1.64 ± 0.35 | 3.11 ± 0.5
TTCTGT | – | – | 2.43 ± 1.9
GGAAGA | 2.26 ± 0.31 | 2.24 ± 0.41 | 3.83 ± 0.61
ATGTTG | – | – | 0.642 ± 0.16

Sequence | relative kcat/Km [1] | relative kcat/Km [2] | relative kcat/Km [3]
GCTTAA | 1.72 ± 1 | 2.36 ± 0.11 | 3.64 ± 0.66
CTCTCT | 4.48 ± 1 | 4.84 ± 1.6 | 7.22 ± 3
GATAAC | 2.1 ± 0.44 | 2.81 ± 0.13 | 3.66 ± 1
ATAACA | 0.435 ± 0.37 | 0.897 ± 0.17 | 1.43 ± 0.58
GCCTAT | 2.77 ± 0.47 | 3.91 ± 0.98 | 6.22 ± 2.8
GGGGAT | – | – | 1.93 ± 1.9
CTCGCA | 4.01 ± 1.4 | 4.94 ± 0.48 | 6.71 ± 2.1
CCGTGC | 1.254 ± 0.0079 | 0.908 ± 0.54 | 1.84 ± 0.71
GCGAGA | 1.04 ± 0.47 | – | 1.63 ± 0.017
CTCCCT | 3 ± 0.57 | 3.57 ± 0.86 | 4.86 ± 2.1
TTATAG | 2.25 ± 1.6 | 2.63 ± 0.53 | 4.22 ± 1.9
CGTTAA | 3.62 ± 0.3 | 5.04 ± 1.6 | 7.04 ± 2.8
CCCTAT | 3.137 ± 0.006 | 5.47 ± 1.1 | 7.09 ± 3.1
TGCTAA | 2.19 ± 0.95 | 2.88 ± 0.23 | 3.74 ± 1.1
GTTATG | – | 1.56 ± 0.24 | 3.32 ± 0.7
GCTTAT | 2.2 ± 0.24 | 3.15 ± 0.31 | 4.62 ± 1.7
AATTTA | 1.65 ± 0.69 | 1.63 ± 0.14 | 2.33 ± 0.76
GTGTCT | 0.45 ± 0.21 | 1.24 ± 0.15 | 1.44 ± 0.22
GTGCCC | 1.01 ± 0.23 | 0.583 ± 0.44 | 1.13 ± 0.088
TATTAT | 4.02 ± 1.1 | 5.95 ± 1.7 | 9.03 ± 4.1
GGATTA | 1.24 ± 0.14 | 0.993 ± 0.47 | 1.52 ± 0.41
ATTACC | 1.64 ± 0.48 | 1.65 ± 0.26 | 2.21 ± 0.71
TCTCAC | 3.41 ± 1.3 | 4.45 ± 1.3 | 6.16 ± 2.3
TTGCGA | 1.1 ± 0.36 | 1.53 ± 0.44 | 1.91 ± 0.14
